Screening results: PubChem BioAssay, National Center for Advancing Translational Sciences (NCATS)
An excerpt weighted towards active compounds, which were near 12% of everything screened.
BAZ2B inh = BAZ2B (human) inhibition. Q9UIF8. AlphaScreen BAZ2B-H3K14Ac peptide displacement. Potency, µM (series often up to 114 µM), for the others: top-dose activity change, negative = inhibition, usual class: inhibitors. actives 4.4% (n = 360,000); further: on the % scale 0 is the no-effect control and ±100 the full control effect; nearly all actives have a fitted effect of over 60% in size
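AlphaScreen displacement: compounds (up to 110uM) incubated 30 min at room temperature with a preformed 50 nM BAZ2B/50 nM biotinylated H3K14Ac peptide complex in PBS pH 7.4 with Tween-20. Donor and acceptor beads at 10 ug/mL final added, 20 min light-protected before reading.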
G9a block = G9a (human) methyltransferase inhibition; Q96KQ7; G9a H3K9 monomethylation, AlphaScreen, 2 h; Potency, µM (series often up to 102 µM), for the others: at the highest dose activity, negative = inhibition, hits mostly inhibitors; actives 8.8% (n = 350,000); further: on the % scale 0 is the no-effect control and ±100 the full control effect; nearly all actives have a fitted effect of over 75% in size
Target sequence (Q96KQ7 913-1193 limits assumed): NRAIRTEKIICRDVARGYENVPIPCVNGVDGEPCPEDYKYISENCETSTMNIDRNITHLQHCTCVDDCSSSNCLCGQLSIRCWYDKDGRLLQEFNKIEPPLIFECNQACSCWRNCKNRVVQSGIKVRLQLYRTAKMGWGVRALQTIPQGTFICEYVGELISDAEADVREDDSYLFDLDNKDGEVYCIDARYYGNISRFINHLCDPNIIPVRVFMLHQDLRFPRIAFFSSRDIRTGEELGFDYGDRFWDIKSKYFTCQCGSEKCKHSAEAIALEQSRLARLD
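Signal arises when biotinylated H3K9 peptide, once monomethylated, bridges streptavidin donor and antibody-captured acceptor beads. Enzyme at 20 nM was preincubated 15 min with test compounds; peptide 500 nM and SAM 20 uM then reacted for 2 h.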
JMJD2A Tudor inh = blocks the human JMJD2A Tudor domain | Potency, µM (highest dose often 114 µM), for inactives: top-dose activity change, negative = inhibition, most hits filed as inhibitors | actives 4.4% (n = 390,000) | O75164 | AlphaScreen JMJD2A-Tudor / H3K4me3 peptide binding; further: on the % scale 0 is the no-effect control and ±100 the full control effect; nearly all actives have a fitted effect of over 50% in size
Sfp PPTase inh = Sfp phosphopantetheinyl transferase inhibition. Biochemical Sfp PPTase activity, qHTS. Potency, µM, without a hit: largest response in the series, negative = inhibition, usual class: inhibitors. actives 3.5% (n = 310,000). AID 1490;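 further: the enzyme is Sfp with the accession as filed and its product quenches rhodamine fluorescence; 0% = enzyme reaction without inhibitor and -100% = no enzyme wells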
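With Hepes-Na pH 7.6 buffer containing 10 mM MgCl2, Sfp (15 nM) modified BHQ-2-YbbR (12.5 uM) using rhodamine-CoA (5 uM). Two reads 30 minutes apart at 525/598 nm yielded each well's rate.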
HP1b chromo inh = blocks HP1-beta chromodomain binding to methylated histone tails; P83916; AlphaScreen HP1-beta / biotin-H3K9me3 peptide binding; Potency, µM (doses to about 114 µM), for the others: top-dose activity change, negative = inhibition, usual class: inhibitors; actives 0.56% (n = 390,000); AID 540317; further: nearly all actives have a fitted effect of over 70% in size
Target sequence (P83916 whole entry, looked up): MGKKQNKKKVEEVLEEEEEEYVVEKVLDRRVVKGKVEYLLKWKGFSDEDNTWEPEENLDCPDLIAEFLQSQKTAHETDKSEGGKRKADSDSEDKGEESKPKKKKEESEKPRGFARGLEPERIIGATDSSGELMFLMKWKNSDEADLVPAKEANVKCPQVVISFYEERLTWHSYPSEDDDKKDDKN
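HP1-beta protein (50 nM final) preincubated 30 min at room temperature with biotinylated H3(1-18)K9me3 peptide (50 nM) in PBS pH 7.4, 0.01% Tween-20, then compound added for 30 min. AlphaScreen streptavidin donor/nickel chelate acceptor beads (10 ug/mL final), 30 min dark, luminescence read.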
The depositor's hits bear a star; u = inconclusive; x = no result shown; ! = not confirmed by another sample; [ ] = another dose, or the depositor's remark. The call rests on the fitted dose curve; in most records, active means well fitted curve in the direction sought with a large enough effect; inconclusive means small, poorly fitted or top-dose-only effect, or another doubt; inactive means no such curve, though single readings can be large; an effect the other way counts as inactive or inconclusive. Potency means the concentration at half of the fitted maximal effect.

SMILES	BAZ2B inh	G9a block	JMJD2A Tudor inh	Sfp PPTase inh	HP1b chromo inh
O=C1C=C(c2c(O)ccc3ccccc23)c2ccccc2C1=O	x	x	40µM*	x	25µM*
CN(C)c1ccc(NC(=O)COC(=O)c2cc(=O)c3ccccc3o2)cc1	-31%	10µM*	-15%	-6%	38%
O=C(O)c1cccc2c1C(=O)c1cccc3snc-2c13	-19%	56µM*	-23%	25%	7%
COc1cc(OC)c(NC(=O)N2CCCn3nc(C)cc32)cc1Cl	5%[57.1 µM]	-8%[59 µM]	-3%	x	46%
Brc1ccc(CN2CCc3nc(Nc4ccccc4)ncc3C2)s1	-35%	u	u	x	26%
O=C(c1cccc(NS(=O)(=O)c2ccc(Br)cc2)c1)N1CCCCC1	6%	14%[0.501 µM]	-5%	x	20%
O=C(NC1CCCCC1)C(c1ccc(F)cc1)N(Cc1ccco1)C(=O)c1ccccn1 (configuration not stated)	-20%	22%[12.7 µM]	-19%	19%	17%
CN(C)CCN(C(=O)/C=C/c1cccs1)c1nc2c(F)cc(F)cc2s1	u	u	40µM*	-17%	u
Cc1c(N2C(=O)/C(=C/C3CC=CCC3)SC2=S)c(=O)n(-c2ccccc2)n1C (configuration not stated)	u	-48%[12.7 µM]	-17%	45µM*	-23%
CN(CC(=O)Nc1cc([N+](=O)[O-])ccc1Cl)Cc1ccc(Br)cc1	u	11µM*	u	u	-17%
O=C(O)CCN1C(=O)/C(=C\c2cccc(OCc3ccccc3)c2)SC1=S	-38%	u	-34%	11%	-15%
O=C(NCc1ccccn1)c1coc(=O)c(Br)c1	18µM*	u	u	u	25%
Nn1c(Cc2ccccc2F)n[nH]c1=S	-22%	20µM*	3.2µM*	u	24%
CCOC(=O)c1sc(Nc2ccc(OCC)cc2)nc1C	-39%	-2%	-5%	6%	42%
CCN(Cc1nc2ccccc2c(=O)[nH]1)Cc1nc2cc(OC)c(OC)cc2c(=O)[nH]1	9%	20%[12.7 µM]	11%	20%	30%
CCCNC(=O)Cn1c(=O)c2cccn2c2cccnc21	6%	-4%[59 µM]	-19%	x	38%
O=C1c2ccccc2C(=O)c2c1ccc(O)c2O	x	-33%[2.33 µM]	50µM*	-1%	7.1µM*
O=C(N/N=C/c1cc([N+](=O)[O-])ccc1O)c1ccncc1	10µM*	x	22µM*	4%	43%
Cc1ccc(CCNC(=O)c2ccc(CS(=O)(=O)c3ccc(Br)cc3)o2)cc1	-9%	-8%[59 µM]	2%	x	8%
COc1ccc(NC(=O)Nc2ccc(N(C)C)cc2)cc1	u	3.5µM*	-35%	-5%	u
Cc1ccc(N2C(=O)CC(c3c[nH]c4ccccc34)C2=O)cc1 (configuration not stated)	0%	-6%	-27%	4%	-17%
CC1CNCCN1S(=O)(=O)c1cccc2cnccc12 (configuration not stated)	u	11µM*!	-28%	26%	33%
Cn1nnnc1N=N/C(=N/Nc1ccccc1)c1ccccc1	1.3µM*	x	1.6µM*	2%	28µM*
CO/N=C\C[C@@H]1C=C[C@H](OC(C)=O)[C@H](COC(C)=O)O1	x	x	x	4%	x
Cc1cc(C)c2c(c1)[C@@H]1C=CC[C@@H]1[C@H](c1ccc(S(=O)(=O)N3CCOCC3)cc1)N2	-10%	3.5µM*	u	10µM*	1%
SMILES	BAZ2B inh	G9a block	JMJD2A Tudor inh	Sfp PPTase inh	HP1b chromo inh
Cc1ccccc1NC(=O)CN1C(=O)CCn2nc(-c3cccn3C)cc21	-34%	-33%[59 µM]	-21%	x	3%[57 µM]
CCCCC/C=C\C\C=C/C=C/C=C/[C@@H](SCC(NC(=O)CCC(N)C(=O)O)C(=O)NCC(=O)O)[C@@H](O)CCCC(=O)O (some centres not stated)	x	x	x	-2%	x
COc1ccc(NC(=O)N/C=C/c2ccc(Cl)cc2)cc1	-26%	20µM*	-22%	12%	-3%
CCc1sc(NC(C)=O)nc1-c1ccccc1	u	-17%	-10%	0%	21%
CC(=O)C1=C(C)NC(SCC(N)=O)=C(C#N)C1CC(C)C (configuration not stated)	-15%	7.1µM*	22µM*	7%	-36%
COc1ccccc1NC(=O)CSc1nnnn1-c1ccccc1F	8%	-7%[0.501 µM]	-9%	40µM*	-9%
COc1ccc(CC2C(=O)OC(C)(C)OC2=O)cc1	-8%	40µM*	35µM*	15%	16%
CCN(C(=O)CN1CCCCCC1)c1c(N)n(Cc2ccccc2)c(=O)[nH]c1=O	x	x	-2%	x	29%
Cc1cccc(-c2nc3ccccc3n2Cc2ccccc2)c1	128%	47%[59 µM]	44%	x	126%
Cc1cccc(NC(=O)CN2C(=O)N/C(=C/c3ccc(C)s3)C2=O)c1	12%	2%	-13%	-20%	30%
O=C(O)/C=C/c1cccc(OCc2ccccc2)c1	-17%	17%[59 µM]	-8%	10%	1%
COc1ccc(Nc2nc(N)nc(COc3ccc(OC)cc3)n2)cc1	10%	17%[59 µM]	-12%	0%	39%
COc1ccc(S(=O)(=O)CCC(=O)Nc2ccc(OC)cc2OC)cc1	-14%	10µM*	-9%	1%	23%
Fc1ccc(Cn2nnnc2C(c2ccc(Cl)cc2)N2CCSCC2)cc1 (configuration not stated)	-1%	50µM*	56µM*	-6%	4%
Cc1ccccc1C1CC(=O)Oc2ccc(O)cc21 (configuration not stated)	x	10µM*	x	126µM*	x
Cc1nc2c(c(C)c1CCC(=O)NCc1ccccc1)c(=O)n(C)c(=O)n2C	-19%	-2%[59 µM]	-12%	x	21%
CC(C)(C)c1cccc(Oc2nn[nH]n2)c1	-3%	79µM*	-16%	9%	31%
COc1cc(C2NC(=O)C(C#N)=C(Nc3cccc(C)c3)S2)ccc1O (configuration not stated)	-29%	45µM*	-10%	20µM*	17%
Cc1ccc(OCC(=O)OCC(=O)NC2CC2)cc1C	6%	-1%[2.33 µM]	3%	x	31%
C#CCOCCOCCOCCNc1nc(N2CCN(C(=O)[C@H]([C@@H](C)CC)n3cc([C@@H](N)CC(C)C)nn3)CC2)nc(N2CCN(C(=O)[C@H](Cc3cc4ccccc4[nH]3)n3cc([C@@H](N)Cc4ccc(O)cc4)nn3)CC2)n1	50µM*	4%[12.7 µM]	56µM*	u	-29%
COC(=O)c1ccc(-c2ccc(/C=N/NC(=O)Cc3nnc(N)s3)o2)cc1	-23%	u	-26%	56µM*	20%
CCCC(C(=O)O)N1C(=O)/C(=C/c2cccn2C)SC1=S (configuration not stated)	u	-38%[59 µM]	u	-25%	-11%
Cc1ccc(CNC(=O)c2ccc(CSCc3c(F)cccc3Cl)o2)cc1	-4%	-2%[59 µM]	-2%	x	42%
NCCc1nnc(SCC(=O)c2ccc(Cl)cc2)o1	-17%	u	-3%	56µM*	18%
CS(=O)(=O)N1CCC(N2CCN(Cc3ccccc3)C(=O)C2=O)CC1	0%	-2%[59 µM]	-2%	x	14%
CN(C)CCCOc1ccc2c(c1)Sc1ccccc1CC2=O	13%	-27%[59 µM]	-19%	22µM*	16%
